KB-V1 MDR tox – KB-V1 MDR subline cytotoxicity. Potency, µM (series often up to 46.1 µM), hits mostly cytotoxic. KB-V1 MDR cells viability, CellTiter-Glo, 72 h. 400,000 compounds, 3.4% hits. AID 1347076; also: % is scaled to controls: 0 for no effect and ±100 for the full control effect; nearly all actives have a fitted effect of over 60% in size
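KB-V1 cells (P-gp-expressing MDR subline of KB-3-1) in phenol-red-free DMEM with 10% FBS were exposed to library compounds over a concentration series for 72 h at 37 degrees C. Viability read by CellTiter-Glo luminescence; concentration-effect curves fitted after normalization.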
HT1080-NT tox – kills 2HG-producing HT-1080-NT fibrosarcoma cells; HT-1080-NT fibrosarcoma viability, CellTiter-Glo ATP luminescence, 48 h; Potency, µM (top dose mostly 46.1 µM), for the others: at the highest dose activity, negative = less viability, most hits filed as cytotoxic; 360,000 compounds, 1.6% hits; AID 686970;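 also: NT is the 2HG producing partner of a matched IDH1 knockdown line; 0% = DMSO-treated cells and -100% = media-only wells without cells; nearly all actives have a fitted effect of over 55% in size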
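Fibrosarcoma NT cells, 750 per well in 5% FBS RPMI, were exposed to compound for 48 hours. Viability: CellTiter-Glo luminescence.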
SW480 rereplic – DNA re-replication induction in SW480 cells | Potency, µM (titrated, usually from 46.1 µM), for the others: at the highest dose re-replication activation, usual class: activators | SW480 DNA re-replication, Hoechst DNA content imaging, 48 h | 340,000 compounds, 1.8% hits; also: % of control where 0% means no effect; nearly all actives have a fitted effect of over 55% in size
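250 cells/well; 23 nL cpd via pin tool; 48 hr, 37 C, 5% CO2; Hoechst 40 min; imager read of total nuclear intensity, ex 405/em 500-530 nm.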
MCF10A rerep – inducers of DNA re-replication in MCF 10A breast cells; MCF 10A DNA re-replication, Hoechst nuclear intensity, 48 h; 350,000 compounds, 2.9% hits; Potency, µM (doses to about 46.1 µM), for the others: top-dose activity, positive = re-replication, actives largely listed as activators; AID 624296; also: % of control where 0% means no effect; nearly all actives have a fitted effect of over 50% in size
HT1080 IDH1KD tx – toxicity to HT-1080 IDH1 knockdown cells (counter line) | HT-1080 IDH1 knockdown viability, ATP luminescence, 48 h | Potency, µM (top dose mostly 46.1 µM), for the others: at the highest dose activity, negative = toxicity, actives largely listed as cytotoxic | 360,000 compounds, 2% hits | AID 686971;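 also: 0% = DMSO wells and -100% = cell-free medium wells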
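CellTiter-Glo luminescence after 48 h compound exposure at 37 degrees C of IDH1-knockdown HT-1080 cells in 5% FBS RPMI. %Activity scaled between DMSO wells and cell-free media wells, with curves fitted and assigned curve classes.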
KB-3-1 cytotox – kills parental KB-3-1 adenocarcinoma cells; KB-3-1 viability, CellTiter-Glo ATP luminescence, 72 h; Potency, µM (highest dose often 46.1 µM), usual class: cytotoxic; 400,000 compounds, 1.4% hits; AID 1347075; also: % is scaled to controls: 0 for no effect and ±100 for the full control effect; nearly all actives have a fitted effect of over 60% in size
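Viability of parental KB-3-1 cells, measured by CellTiter-Glo luminescence, followed a 72 h incubation at 37 °C with pinned compounds in phenol-red-free DMEM containing 10% FBS.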
An asterisk follows results filed as active; i = inactive; ? = inconclusive; . = no result shown; [ ] = remark or other dose. Hits are enriched below; roughly 7.9% of the tested compounds scored in any of these assays. Calls follow the shape of the dose curve; as a rule, active = well fitted curve in the direction sought with a large enough effect; inconclusive = small, poorly fitted or top-dose-only effect, or another doubt; inactive = no such curve, though single readings can be large; an effect the other way counts as inactive or inconclusive. Potency is read from the fitted curve at half-maximal effect.

SMILES	KB-V1 MDR tox	HT1080-NT tox	SW480 rereplic	MCF10A rerep	HT1080 IDH1KD tx	KB-3-1 cytotox
O=C(NCc1ccc2c(c1)OCO2)C1CC(c2cccc(Br)c2)=NO1 (centres undefined)	i	6.1%	-11.1%	11.6µM*	8.8%	i
COc1cccc(O)c1CN1CCC(C(=O)Nc2ccc(Oc3cccnc3)cc2)CC1	.	-15.2%	5.9%	15.9%	-28.9%	.
Cc1nn(S(=O)(=O)c2ccc(C(C)C)cc2)c(C)c1S(=O)(=O)N1CCCCC1	i	.	.	.	.	i
COc1ccc(CN(C)c2ccc(S(=O)(=O)N3CCN(C)CC3)cc2[N+](=O)[O-])cc1OC	?	-17.5%	-9.9%	11.9%	?	?
CCOC(=O)C#CC(CCc1ccccc1)OS(N)(=O)=O (centres undefined)	i	-1.4%	-2.4%	5.17µM*	-2.8%	i
Cc1ccc(NC(=O)Cn2c(=O)n(CCc3ccccc3)c(=O)c3c4c(sc32)CCCC4)c(C)c1	i	.	.	.	.	i
CCOC(=O)[C@H]1[C@H]2COc3ccc(Cl)cc3[C@H]2N2C(=O)CNC(=O)[C@@]12C	i	9.9%	-12.0%	18.4%	15.5%	i
CC(=O)N1c2ccc(S(=O)(=O)Nc3ccc(C)c(C)c3)cc2CC1C (centres undefined)	i	.	.	.	.	i
CCC(=O)Nc1ccc(C=C(C(C)=O)C(C)=O)cc1	i	-0.4%	-3.2%	16.4µM*	2.1%	?
CCOC(=O)c1ccc(CC2S/C(=C(\C#N)C(C)=O)NC2=O)cc1 (centres undefined)	i	-1.1%	-2.2%	?	?	?
Cc1ccc(NC(=O)CN2C(=O)NC(C)(c3ccc(Cl)cc3)C2=O)cc1S(=O)(=O)N1CCOCC1 (centres undefined)	i	?	?	?	13µM*	?
O=c1c2ccccc2nc(/C=C/c2ccccc2)n1CCc1ccccc1	i	22.6%	0.2%	-3.0%	26.8%	i
CCN(CC)CCCNC(=S)N1CCN(c2nc(-c3ccc(F)cc3)cs2)CC1	?	20.6µM*	?	?	8.2µM*	i
CC1=NOC(=O)/C1=C\c1ccc(-c2ccc(Br)cc2C(=O)O)o1	?	1.7%	-1.1%	12.7%	2.7%	i
O=c1ccc(/C=C/c2ccccc2)nn1Cc1ccc(F)cc1	i	-4.3%	3.0%	?	-27.4%	i
CC(=O)Nc1nonc1-c1nnc(SCC(=O)Nc2c(C)cccc2C)n1-c1ccccc1	i	.	.	.	.	i
CCC(Oc1ccccc1)C(=O)N1CCN(Cc2cc(=O)n3nc(-c4cccc(C)c4)sc3n2)CC1 (centres undefined)	i	.	.	.	.	?
COC(=O)c1c(N)n(CCCN2CCOCC2)c2nc3ccccc3nc12	i	8.0%	?	?	18.1%	i
CCN(Cc1ccccc1)c1ccc(/C=C/c2ccnc3ccccc23)cc1	i	.	.	.	.	i
O=C(Nc1ncccn1)C1c2ccccc2Oc2ccccc21	?	5.3%	6.1%	2.0%	2.8%	i
CCN(CC)C(=O)C1CCCc2c1[nH]c1ccc(Cl)cc21 (centres undefined)	i	-20.7%	-7.7%	-6.5%	-22.9%	6.51µM*
O=C(N/N=C/c1cccnc1)c1cccc(Cl)c1	?	15.2%	-13.6%	-3.8%	21.5%	i
CCOc1cccc2sc(NC(=O)CCS(=O)(=O)c3ccccc3)nc12	?	-4.1%	20.6µM*	20.6µM*	?	?
CCN(CC)S(=O)(=O)c1cccc(-n2c(O)c(C=Nc3ccccc3C(=O)O)c3ccccc3c2=O)c1	i	?	-24.1%	-1.6%	?	i
COc1cc2c(cc1OC)C1=C(C#N)CCC(=O)N1CC2	4.61µM*	-16.3%	-6.7%	1.8%	-3.4%	16.4µM*
SMILES	KB-V1 MDR tox	HT1080-NT tox	SW480 rereplic	MCF10A rerep	HT1080 IDH1KD tx	KB-3-1 cytotox
O=C(COC(=O)/C=C/C(=O)OCC(=O)Nc1ccccc1F)Nc1ccccc1F	i	-3.4%	-4.1%	?	-4.0%	i
Nc1[nH]c(=O)[nH]c(=O)c1N=Cc1ccccc1	?	-3.1%	18.2%	4.4%	?	i
COC(=O)CSc1ncnc2scc(-c3ccccc3)c12	i	-22.6%	?	0.0%	-6.9%	i
COc1ccc(-c2nc3ccc(Br)cn3c2Cc2ccsc2)cc1OC	?	-17.9%	.	.	-18.8%	i
CCOc1ccc(NC(=O)CC2C(=O)OCCN2CC)cc1 (centres undefined)	i	.	.	.	.	i
CCN(CC)S(=O)(=O)c1ccc2nc(NC(=O)c3cccnc3)sc2c1	i	.	.	.	.	i
Cc1cccc(/C=C2/Sc3ccc(C(=O)NCCN4CCCC4)cc3NC2=O)c1	i	7.7%	?	?	-4.2%	i
CCOC(=O)c1ccc(N2C(=O)c3[nH]nc(-c4ccccc4)c3C2c2ccc(CC)cc2)cc1 (centres undefined)	23.1µM*	.	.	.	.	?
CCOC(=O)CC1CCCCN1C(=O)c1ccc2nc(CCOC)oc2c1 (centres undefined)	i	3.2%	-1.5%	-4.0%	6.3%	i
CCOc1ccc2c(c1)-c1c(ssc1=S)C(C)(C)N2C(=O)c1ccco1	?	4.61µM*	16.4µM*	4.11µM*	5.17µM*	?
O=C(O)CCc1ccc2ccccc2c1	i	.	.	.	.	i
Cc1ccc(-n2nc(C)cc2Nc2ncc(Cl)cc2Cl)cc1	20.6µM*	-1.0%	?	?	-3.9%	i
O=C(CCNS(=O)(=O)c1ccc(OC(F)(F)F)cc1)N1CCN(C/C=C/c2ccccc2)CC1	6.51µM*	-1.9%	2.0%	?	-11.1%	?
Cc1ccc(N2CCOCC2)c2c1C(=O)c1ccccc1C2=O	14.6µM*	-23.0%	9.0%	?	?	i
CCOC(=O)c1sc(NC(=O)Nc2cccc(Cl)c2)cc1C	13µM*	?	26.1%	?	?	?
O=C(NCCN1CCOCC1)c1ccc2c(c1)N(Cc1ccccc1)C(=O)c1ccccc1S2	i	-1.7%	-12.1%	?	-9.3%	i
O=C1C2CC=CCC2C(=O)N1Cc1nnc(-c2ccccc2Br)o1 (centres undefined)	i	4.7%	-12.3%	-1.6%	11.2%	i
O=C(Nc1ccc(C(=O)OC[C@@H]2CCCN3CCCC[C@H]23)cc1)c1cccc(Br)c1	i	-11.3%	-4.9%	23.1µM*	-6.1%	i
OC[C@@H]1CN(Cc2ccc(F)cc2)C[C@H](n2cnc3c(NCc4ccc(F)cc4)ncnc32)O1	i	-6.6%	.	.	-4.5%	i
CCOC(=O)N1CCN(C(=O)C(CC)c2ccccc2)CC1 (centres undefined)	11.6µM*	13.1%	-88.8%	6.9%	21.2%	i
CCCCn1c(=N)n(CC(O)COc2cccc(C)c2)c2ccccc21 (centres undefined)	20.6µM*	?	?	21.1%	?	20.6µM*
